What all share (assay): DAPPL (digital affinity profiling via proximity ligation, sequencing); 10 mM Tris-HCl pH 7.5, 50 mM NaCl, 1 mM DTT, 4% glycerol, room temperature, 30 min; GST-TFs on glutathione beads, 16-mer random dsDNA library, 0.1% formaldehyde crosslink after washing; high values mean tight binding
For one test, the target named is T1, FEV (Homo sapiens, UniProt Q99581 1-238).
T1 sequence: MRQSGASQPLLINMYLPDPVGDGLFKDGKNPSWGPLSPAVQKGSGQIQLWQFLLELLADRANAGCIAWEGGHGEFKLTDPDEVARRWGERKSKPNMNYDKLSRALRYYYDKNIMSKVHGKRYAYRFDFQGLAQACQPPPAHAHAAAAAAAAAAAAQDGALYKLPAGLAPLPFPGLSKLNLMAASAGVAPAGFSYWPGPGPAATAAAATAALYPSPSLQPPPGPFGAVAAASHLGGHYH
The following applies: protein: recombinant; tags: N-terminal GST; dsDNA, one strand shown. The gist of the method: (§1)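 Human transcription factors carrying a GST fusion were produced in yeast, bound to glutathione beads, tagged with DNA barcodes and pooled together with a tag-only sample. Each pool was held with 200 nmole of a random double-stranded 16-mer DNA library in Tris/NaCl/DTT/glycerol buffer for 30 min at room temperature, then washed, crosslinked in 0.1% formaldehyde, proximity-ligated with BsaI/T4 ligase (1 h, 37 °C), PCR-amplified and sequenced on an Illumina NextSeq500. Binding signal is the read frequency of each hexamer for a given factor divided by its frequency in the tag-only sample.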

For another test, the target named is ETV5 (Homo sapiens, UniProt P41161 1-510). Particulars: protein: recombinant; tags: N-terminal GST; dsDNA, one strand shown. A digest of the protocol:
as §1

A further test has as its target HSF1 (Homo sapiens, UniProt Q00613 1-529). The following applies: protein: recombinant; tags: N-terminal GST; chain copies: 3; dsDNA, one strand shown. A digest of the protocol: as §1
In the next test the target is T2, SPIC (Homo sapiens, UniProt Q8N5J4 1-248).
T2 sequence: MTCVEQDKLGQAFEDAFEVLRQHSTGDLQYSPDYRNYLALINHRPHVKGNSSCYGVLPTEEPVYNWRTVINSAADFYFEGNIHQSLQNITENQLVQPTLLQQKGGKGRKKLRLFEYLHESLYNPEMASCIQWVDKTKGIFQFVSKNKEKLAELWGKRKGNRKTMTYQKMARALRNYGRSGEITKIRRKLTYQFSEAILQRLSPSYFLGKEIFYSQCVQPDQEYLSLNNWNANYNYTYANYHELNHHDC
Particulars: protein: recombinant; tags: N-terminal GST; dsDNA, one strand shown. The gist of the method:
as §1

Another test addresses ELF4 (Homo sapiens, UniProt Q99607 1-663). Particulars: protein: recombinant; tags: N-terminal GST; dsDNA, one strand shown. The gist of the method:
as §1

A further test deals with T3, ELK4 (Homo sapiens, UniProt P28324-2 1-405).
T3 sequence: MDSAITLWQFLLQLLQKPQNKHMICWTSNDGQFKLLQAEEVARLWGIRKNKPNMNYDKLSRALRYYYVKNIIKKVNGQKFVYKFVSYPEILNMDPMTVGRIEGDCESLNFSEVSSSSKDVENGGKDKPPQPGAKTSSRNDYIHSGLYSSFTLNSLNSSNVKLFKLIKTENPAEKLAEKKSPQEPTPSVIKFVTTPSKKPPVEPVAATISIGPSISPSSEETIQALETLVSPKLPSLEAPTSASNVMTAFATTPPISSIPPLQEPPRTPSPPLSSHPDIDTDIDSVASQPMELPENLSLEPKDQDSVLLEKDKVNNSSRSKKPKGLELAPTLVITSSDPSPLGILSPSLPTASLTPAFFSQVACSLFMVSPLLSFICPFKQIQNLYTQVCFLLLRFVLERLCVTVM
Particulars: protein: recombinant; tags: N-terminal GST; dsDNA, one strand shown. A digest of the protocol:
as §1

The target of the next test is T4, ETV2 (Homo sapiens, UniProt O00321 1-342).
T4 sequence: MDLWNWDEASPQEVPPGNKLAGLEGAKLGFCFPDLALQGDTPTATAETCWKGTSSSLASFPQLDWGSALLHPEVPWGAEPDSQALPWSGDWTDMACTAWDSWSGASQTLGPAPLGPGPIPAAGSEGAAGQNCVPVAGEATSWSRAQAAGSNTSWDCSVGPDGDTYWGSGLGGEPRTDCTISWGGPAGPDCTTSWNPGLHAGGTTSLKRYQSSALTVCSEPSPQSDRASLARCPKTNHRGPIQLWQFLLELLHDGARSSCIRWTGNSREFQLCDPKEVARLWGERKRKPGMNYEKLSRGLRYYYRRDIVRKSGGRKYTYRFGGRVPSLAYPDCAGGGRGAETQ
The following applies: protein: recombinant; tags: N-terminal GST; dsDNA, one strand shown. The gist of the method: as §1

The target in another test is T5, ELF3 (Homo sapiens, UniProt P78545 1-371).
T5 sequence: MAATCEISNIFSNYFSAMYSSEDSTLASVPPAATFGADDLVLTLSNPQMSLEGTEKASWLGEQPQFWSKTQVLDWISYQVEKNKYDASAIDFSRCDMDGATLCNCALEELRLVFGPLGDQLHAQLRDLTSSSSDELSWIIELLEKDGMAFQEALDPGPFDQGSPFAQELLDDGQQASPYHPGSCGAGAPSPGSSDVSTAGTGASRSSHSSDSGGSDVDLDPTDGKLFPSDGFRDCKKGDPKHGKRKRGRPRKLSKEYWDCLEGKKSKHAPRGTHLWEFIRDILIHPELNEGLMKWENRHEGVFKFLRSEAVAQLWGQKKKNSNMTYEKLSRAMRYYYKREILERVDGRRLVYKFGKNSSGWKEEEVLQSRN
Particulars: protein: recombinant; tags: N-terminal GST; dsDNA, one strand shown. A digest of the protocol:
as §1

Another test has as its target CRX (Homo sapiens, UniProt O43186 1-299). The following applies: protein: recombinant; tags: N-terminal GST; dsDNA, one strand shown. The gist of the method:
as §1

The target of another test is ETV1 (Homo sapiens, UniProt P50549 1-477). The following applies: protein: recombinant; tags: N-terminal GST; dsDNA, one strand shown. A digest of the protocol:
as §1

The target of a further test is T6, ERF (Homo sapiens, UniProt P50548 1-548).
T6 sequence: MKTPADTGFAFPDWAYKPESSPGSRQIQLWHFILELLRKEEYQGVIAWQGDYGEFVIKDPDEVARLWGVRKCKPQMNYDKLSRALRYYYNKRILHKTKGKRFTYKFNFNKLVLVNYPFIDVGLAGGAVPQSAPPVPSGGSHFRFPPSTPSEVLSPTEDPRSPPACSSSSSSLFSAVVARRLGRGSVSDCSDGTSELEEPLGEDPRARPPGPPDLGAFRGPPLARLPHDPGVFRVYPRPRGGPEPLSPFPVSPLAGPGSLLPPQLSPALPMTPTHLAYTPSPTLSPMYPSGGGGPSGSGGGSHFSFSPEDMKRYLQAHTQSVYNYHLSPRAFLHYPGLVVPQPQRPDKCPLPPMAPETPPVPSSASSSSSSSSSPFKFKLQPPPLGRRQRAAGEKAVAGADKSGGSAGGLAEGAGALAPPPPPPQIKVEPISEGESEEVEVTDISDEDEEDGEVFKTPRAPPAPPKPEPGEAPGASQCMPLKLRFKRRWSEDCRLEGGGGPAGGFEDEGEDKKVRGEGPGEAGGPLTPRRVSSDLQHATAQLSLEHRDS
The following applies: protein: recombinant; tags: N-terminal GST; dsDNA, one strand shown. A digest of the protocol: as §1

A further test concerns the target T7, ETV3L (Homo sapiens, UniProt Q6ZN32 1-361).
T7 sequence: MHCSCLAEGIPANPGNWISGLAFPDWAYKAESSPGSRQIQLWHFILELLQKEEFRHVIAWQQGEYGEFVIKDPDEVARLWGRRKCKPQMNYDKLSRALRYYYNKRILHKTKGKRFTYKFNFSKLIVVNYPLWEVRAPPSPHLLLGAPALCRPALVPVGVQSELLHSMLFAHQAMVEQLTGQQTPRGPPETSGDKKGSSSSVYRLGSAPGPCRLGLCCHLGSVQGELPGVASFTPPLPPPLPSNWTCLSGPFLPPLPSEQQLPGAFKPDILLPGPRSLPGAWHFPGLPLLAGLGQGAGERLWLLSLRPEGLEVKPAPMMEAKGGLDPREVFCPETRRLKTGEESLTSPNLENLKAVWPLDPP
The following applies: protein: recombinant; tags: N-terminal GST; dsDNA, one strand shown. A digest of the protocol:
as §1

The target of another test is T8, ETS2 (Homo sapiens, UniProt P15036 1-469).
T8 sequence: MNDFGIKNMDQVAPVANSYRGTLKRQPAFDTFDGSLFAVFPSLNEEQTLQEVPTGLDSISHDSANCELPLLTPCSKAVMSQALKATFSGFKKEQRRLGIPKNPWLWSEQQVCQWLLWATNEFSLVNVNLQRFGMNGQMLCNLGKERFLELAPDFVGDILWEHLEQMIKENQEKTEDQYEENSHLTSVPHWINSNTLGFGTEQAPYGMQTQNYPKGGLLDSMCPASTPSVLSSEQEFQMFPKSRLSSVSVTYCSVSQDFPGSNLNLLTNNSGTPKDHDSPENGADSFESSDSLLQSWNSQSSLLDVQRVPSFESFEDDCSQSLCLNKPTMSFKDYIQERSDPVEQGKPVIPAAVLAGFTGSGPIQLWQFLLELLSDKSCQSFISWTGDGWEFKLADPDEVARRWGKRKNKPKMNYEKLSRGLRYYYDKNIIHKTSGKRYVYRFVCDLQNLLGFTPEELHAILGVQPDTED
Particulars: protein: recombinant; tags: N-terminal GST; dsDNA, one strand shown. A digest of the protocol:
as §1

A further test deals with T9, SPDEF (Homo sapiens, UniProt O95238 1-335).
T9 sequence: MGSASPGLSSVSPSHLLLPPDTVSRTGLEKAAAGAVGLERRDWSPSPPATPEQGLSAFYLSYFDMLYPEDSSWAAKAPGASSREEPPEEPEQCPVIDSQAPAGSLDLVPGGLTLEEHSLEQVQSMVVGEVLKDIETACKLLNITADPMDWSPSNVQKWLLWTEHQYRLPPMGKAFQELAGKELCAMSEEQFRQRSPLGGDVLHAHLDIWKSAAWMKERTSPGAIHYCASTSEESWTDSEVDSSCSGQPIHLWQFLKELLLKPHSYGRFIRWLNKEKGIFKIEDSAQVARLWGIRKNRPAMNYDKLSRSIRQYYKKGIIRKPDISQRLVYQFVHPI
The following applies: protein: recombinant; tags: N-terminal GST; dsDNA, one strand shown. The gist of the method:
as §1

A further test deals with T10, ETV7 (Homo sapiens, UniProt Q9Y603 1-341).
T10 sequence: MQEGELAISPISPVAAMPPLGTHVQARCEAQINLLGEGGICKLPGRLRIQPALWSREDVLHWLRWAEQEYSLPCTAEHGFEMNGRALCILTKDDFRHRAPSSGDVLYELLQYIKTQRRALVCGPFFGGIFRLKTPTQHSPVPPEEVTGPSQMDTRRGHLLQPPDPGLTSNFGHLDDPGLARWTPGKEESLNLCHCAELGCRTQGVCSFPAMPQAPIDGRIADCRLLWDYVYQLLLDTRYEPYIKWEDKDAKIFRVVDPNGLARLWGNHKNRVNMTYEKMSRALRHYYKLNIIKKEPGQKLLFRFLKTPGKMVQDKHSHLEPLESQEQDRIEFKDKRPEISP
The following applies: protein: recombinant; tags: N-terminal GST; dsDNA, one strand shown. A digest of the protocol: as §1

Another test has as its target T11, ELF5 (Homo sapiens, UniProt Q9UKW6-2 1-255).
T11 sequence: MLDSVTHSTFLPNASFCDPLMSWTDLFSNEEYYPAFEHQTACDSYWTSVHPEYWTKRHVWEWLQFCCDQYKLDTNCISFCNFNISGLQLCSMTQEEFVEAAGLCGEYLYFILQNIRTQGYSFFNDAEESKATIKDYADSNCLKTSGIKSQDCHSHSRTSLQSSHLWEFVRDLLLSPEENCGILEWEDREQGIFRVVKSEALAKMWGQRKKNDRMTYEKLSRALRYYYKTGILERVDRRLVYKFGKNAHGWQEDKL
Particulars: protein: recombinant; tags: N-terminal GST; dsDNA, one strand shown. A digest of the protocol: as §1

A further test has as its target T12, ETV3 (Homo sapiens, UniProt P41162-2 1-143).
T12 sequence: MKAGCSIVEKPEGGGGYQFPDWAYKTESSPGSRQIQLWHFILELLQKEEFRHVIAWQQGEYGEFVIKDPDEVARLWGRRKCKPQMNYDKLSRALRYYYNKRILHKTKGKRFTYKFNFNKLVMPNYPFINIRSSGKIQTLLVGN
The following applies: protein: recombinant; tags: N-terminal GST; dsDNA, one strand shown. A digest of the protocol: as §1

A further test deals with ETV6 (Homo sapiens, UniProt P41212 1-452). The following applies: protein: recombinant; tags: N-terminal GST; dsDNA, one strand shown. The gist of the method: as §1
ETV6, sequence (P41212 whole entry): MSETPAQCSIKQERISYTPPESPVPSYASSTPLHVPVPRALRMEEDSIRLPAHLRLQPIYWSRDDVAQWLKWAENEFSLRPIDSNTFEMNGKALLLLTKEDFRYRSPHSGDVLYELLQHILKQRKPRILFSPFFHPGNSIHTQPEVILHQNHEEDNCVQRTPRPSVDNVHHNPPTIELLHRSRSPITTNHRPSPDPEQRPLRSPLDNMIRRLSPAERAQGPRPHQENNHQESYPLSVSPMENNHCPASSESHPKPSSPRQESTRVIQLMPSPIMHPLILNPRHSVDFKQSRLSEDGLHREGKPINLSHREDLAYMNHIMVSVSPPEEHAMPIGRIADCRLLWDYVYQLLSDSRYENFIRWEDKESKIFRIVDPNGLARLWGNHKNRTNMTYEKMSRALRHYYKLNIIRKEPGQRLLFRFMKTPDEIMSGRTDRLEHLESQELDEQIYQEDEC

CRX, sequence (O43186 whole entry): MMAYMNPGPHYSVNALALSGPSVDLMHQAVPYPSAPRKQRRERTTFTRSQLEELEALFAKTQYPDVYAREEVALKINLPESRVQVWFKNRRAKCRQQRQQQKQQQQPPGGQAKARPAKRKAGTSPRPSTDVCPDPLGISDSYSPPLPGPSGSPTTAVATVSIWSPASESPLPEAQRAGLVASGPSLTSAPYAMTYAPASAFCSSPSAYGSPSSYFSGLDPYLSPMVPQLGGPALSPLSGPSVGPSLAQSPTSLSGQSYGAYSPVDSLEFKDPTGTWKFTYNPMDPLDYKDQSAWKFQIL
ETV5, sequence (P41161 whole entry): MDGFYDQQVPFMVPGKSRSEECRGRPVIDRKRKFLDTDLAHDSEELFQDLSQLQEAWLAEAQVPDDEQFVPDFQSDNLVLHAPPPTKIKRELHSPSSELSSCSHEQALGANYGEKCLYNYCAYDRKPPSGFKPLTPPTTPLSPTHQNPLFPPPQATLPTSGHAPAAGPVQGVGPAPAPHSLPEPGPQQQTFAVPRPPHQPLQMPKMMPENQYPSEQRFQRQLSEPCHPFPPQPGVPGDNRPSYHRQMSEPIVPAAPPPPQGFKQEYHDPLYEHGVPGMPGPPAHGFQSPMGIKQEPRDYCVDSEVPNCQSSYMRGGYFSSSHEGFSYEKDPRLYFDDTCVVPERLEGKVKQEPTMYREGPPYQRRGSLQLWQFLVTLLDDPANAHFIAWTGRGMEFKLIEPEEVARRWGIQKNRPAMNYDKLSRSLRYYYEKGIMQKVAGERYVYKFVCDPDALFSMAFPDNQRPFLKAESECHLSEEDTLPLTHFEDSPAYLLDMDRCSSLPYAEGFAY
ETV1, sequence (P50549 whole entry): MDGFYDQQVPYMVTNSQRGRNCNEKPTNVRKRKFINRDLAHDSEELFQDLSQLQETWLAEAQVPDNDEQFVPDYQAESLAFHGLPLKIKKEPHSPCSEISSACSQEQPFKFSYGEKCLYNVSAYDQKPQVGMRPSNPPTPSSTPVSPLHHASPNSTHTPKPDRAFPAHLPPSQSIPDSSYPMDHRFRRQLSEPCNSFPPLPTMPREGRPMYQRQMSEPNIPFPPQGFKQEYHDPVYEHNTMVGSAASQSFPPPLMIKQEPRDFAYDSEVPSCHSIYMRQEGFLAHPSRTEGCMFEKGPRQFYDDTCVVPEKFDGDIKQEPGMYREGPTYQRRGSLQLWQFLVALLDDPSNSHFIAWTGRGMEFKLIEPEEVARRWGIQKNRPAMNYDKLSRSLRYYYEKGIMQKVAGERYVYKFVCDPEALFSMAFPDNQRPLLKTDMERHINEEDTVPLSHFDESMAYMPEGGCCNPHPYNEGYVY
HSF1, sequence (Q00613 whole entry): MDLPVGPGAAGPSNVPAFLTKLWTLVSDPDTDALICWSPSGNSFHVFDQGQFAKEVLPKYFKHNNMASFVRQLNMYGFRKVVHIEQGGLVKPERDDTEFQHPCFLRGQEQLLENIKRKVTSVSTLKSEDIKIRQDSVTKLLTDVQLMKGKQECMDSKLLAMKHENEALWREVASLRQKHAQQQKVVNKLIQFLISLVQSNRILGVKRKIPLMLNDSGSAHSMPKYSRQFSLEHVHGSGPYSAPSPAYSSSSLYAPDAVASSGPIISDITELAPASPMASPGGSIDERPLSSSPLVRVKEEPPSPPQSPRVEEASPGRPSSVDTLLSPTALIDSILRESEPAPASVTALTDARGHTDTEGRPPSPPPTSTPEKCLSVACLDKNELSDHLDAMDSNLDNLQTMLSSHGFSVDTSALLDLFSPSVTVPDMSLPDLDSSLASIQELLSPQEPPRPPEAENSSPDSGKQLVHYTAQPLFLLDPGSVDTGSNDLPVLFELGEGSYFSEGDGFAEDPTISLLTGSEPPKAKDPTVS
ELF4, sequence (Q99607 whole entry): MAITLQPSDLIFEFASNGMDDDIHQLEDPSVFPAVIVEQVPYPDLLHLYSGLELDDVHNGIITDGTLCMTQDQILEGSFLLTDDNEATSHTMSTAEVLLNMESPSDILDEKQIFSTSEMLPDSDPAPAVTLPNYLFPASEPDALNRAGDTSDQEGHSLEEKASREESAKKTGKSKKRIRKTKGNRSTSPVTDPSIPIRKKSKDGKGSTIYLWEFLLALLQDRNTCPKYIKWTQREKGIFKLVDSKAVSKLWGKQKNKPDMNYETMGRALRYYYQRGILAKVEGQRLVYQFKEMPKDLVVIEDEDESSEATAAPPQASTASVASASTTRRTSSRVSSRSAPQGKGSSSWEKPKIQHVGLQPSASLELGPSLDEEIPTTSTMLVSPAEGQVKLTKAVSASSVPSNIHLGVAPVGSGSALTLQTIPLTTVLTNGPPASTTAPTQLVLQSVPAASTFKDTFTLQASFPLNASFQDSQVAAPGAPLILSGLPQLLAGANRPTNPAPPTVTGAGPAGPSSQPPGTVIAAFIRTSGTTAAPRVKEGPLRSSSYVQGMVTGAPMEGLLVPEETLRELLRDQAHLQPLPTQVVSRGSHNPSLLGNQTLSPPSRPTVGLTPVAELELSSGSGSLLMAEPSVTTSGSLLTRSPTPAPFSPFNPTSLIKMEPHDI

Regarding CCTGCT, the binding signal with FEV was 1.67 fold enrichment (6-mer frequency, TF over GST control); in the test with ETV5 it was 1.64 fold enrichment (6-mer frequency, TF over GST control); with HSF1 it was 1.34 fold enrichment (6-mer frequency, TF over GST control); in the test with SPIC, 1.71 fold enrichment (6-mer frequency, TF over GST control); in the test with ELF4, 1.69 fold enrichment (6-mer frequency, TF over GST control); with ELK4 it was 1.73 fold enrichment (6-mer frequency, TF over GST control). The binding signal with ETV2 was 1.59 fold enrichment (6-mer frequency, TF over GST control); in the test with ELF3, 1.47 fold enrichment (6-mer frequency, TF over GST control); with CRX, 1.38 fold enrichment (6-mer frequency, TF over GST control); with ETV1 it was 1.68 fold enrichment (6-mer frequency, TF over GST control); with ERF, 1.53 fold enrichment (6-mer frequency, TF over GST control); with ETV3L, 1.65 fold enrichment (6-mer frequency, TF over GST control). The binding signal was 1.62 fold enrichment (6-mer frequency, TF over GST control) with ETS2; 1.82 fold enrichment (6-mer frequency, TF over GST control) in the test with SPDEF; 1.65 fold enrichment (6-mer frequency, TF over GST control) with ETV7; 1.84 fold enrichment (6-mer frequency, TF over GST control) in the test with ELF5; 1.67 fold enrichment (6-mer frequency, TF over GST control) in the test with ETV3; 1.68 fold enrichment (6-mer frequency, TF over GST control) with ETV6.

The values are drawn from publication PMC7862700, “An all-to-all approach to the identification of sequence-specific readers for epigenetic DNA modifications on cytosine”.
